About 3,300 (8.5%) of roughly 39,000 compounds were called active. What follows is part of a selection rich in actives, with near analogues and random picks from the rest.
Tested on: HepG2
Test: cytotoxicity call (relative viability < 0.9)
Details: 10 µM

**Q.** Which cytotoxicity call does the source give for `O=C(C[C@@H]1C[C@@H]2c3cc(NC(=O)NC4CCCC4)ccc3O[C@@H]2[C@@H](CO)O1)NCCN1CCCCC1` here?
**A.** inactive

**Q.** For `CN1CCN(C(=O)C[C@@H]2CC[C@H]3[C@H](COc4ccc(NC(=O)C5CCOCC5)cc4C(=O)N3C)O2)CC1`, which cytotoxicity call is on record?
**A.** inactive

**Q.** With `CO[C@H]1C[C@@H]2CC[C@@H](C)[C@@](O)(O2)C(=O)C(=O)N2CCCC[C@H]2C(=O)O[C@H]([C@H](C)C[C@@H]2CC[C@@H](OC(=O)C(C)(CO)CO)[C@H](OC)C2)CC(=O)[C@H](C)/C=C(\C)[C@@H](O)[C@@H](OC)C(=O)[C@H](C)C[C@H](C)/C=C/C=C/C=C/1C` as the compound, how does the cytotoxicity call read?
**A.** inactive

**Q.** Which cytotoxicity call does the source give for `COc1ccc(cc1)S(=O)(=O)N1C[C@]2(C1)CN([C@H](CO)c1c2c2ccc(cc2n1C)OC)C(=O)CN(C)C` here?
**A.** active

**Q.** `COc1ccccc1C#Cc1cnc2c(c1)C(=O)N([C@@H](C)CO)C[C@H](C)[C@@H](CN(C)C(=O)CN(C)C)O2` was tested. Which cytotoxicity call did it give?
**A.** inactive

**Q.** With `Cc1ccc(S(=O)(=O)Nc2ccc3c(c2)C(=O)N([C@H](C)CO)C[C@@H](C)[C@H](CN(C)Cc2ccc(-c4ccccc4)cc2)O3)cc1` as the compound, how does the cytotoxicity call read?
**A.** inactive

**Q.** For `C[C@@H]1CN([C@H](C)CO)S(=O)(=O)c2ccc(C#CCN(C)C)cc2O[C@H]1CN(C)S(=O)(=O)c1cccc(F)c1`, which cytotoxicity call is on record?
**A.** inactive

**Q.** Which cytotoxicity call does the source give for `COc1ccc(S(=O)(=O)N(C)C[C@@H]2Oc3ccc(NC(=O)CCCN(C)C)cc3CC(=O)N([C@H](C)CO)C[C@@H]2C)cc1` here?
**A.** inactive

**Q.** For `O=C(N[C@@H](c1ccc2c(c1)OCO2)c1ccccn1)C1CCN(CCOc2ccc(Cl)cc2Cl)CC1`, which cytotoxicity call is on record?
**A.** inactive

**Q.** `Cc1cc2nc3c(=O)[nH]c(=O)nc-3n(CC(O)C(O)C(O)CO)c2cc1C` (stereo not drawn) was tested. Which cytotoxicity call did it give?
**A.** inactive

**Q.** How did the cytotoxicity call turn out when `O=C(C[C@@H]1C[C@H]2c3cc(NC(=O)c4ccc5c(c4)OCO5)ccc3O[C@H]2[C@H](CO)O1)NCc1ccc(Oc2ccccc2)cc1` was run?
**A.** inactive

**Q.** With `C=CCOC(=O)[C@@H]1[C@@H]2C=C[C@@]3(O2)[C@@H]1C(=O)N(CCCCCCO)[C@H]3C(=O)N(CC=C)Cc1ccccc1` as the compound, how does the cytotoxicity call read?
**A.** active

**Q.** For `O=C(C[C@H]1C[C@@H]2c3cc(NC(=O)Cc4ccncc4)ccc3O[C@@H]2[C@@H](CO)O1)NCc1ccc2c(c1)OCO2`, which cytotoxicity call is on record?
**A.** inactive

**Q.** `Cc1noc(C)c1NC(=O)N(C)C[C@@H]1Oc2ccc(NC(=O)Cn3cnnn3)cc2C(=O)N([C@@H](C)CO)C[C@H]1C` was tested. Which cytotoxicity call did it give?
**A.** inactive

**Q.** With `CN1C(=O)c2cc(NC(=O)Cc3cccs3)ccc2OC[C@H]2O[C@@H](CC(=O)NCCc3ccncc3)CC[C@H]21` as the compound, how does the cytotoxicity call read?
**A.** inactive

**Q.** With `C[C@@H]1CCCCO[C@H](CN(C)C(=O)Nc2cccc3ccccc23)[C@H](C)CN([C@H](C)CO)C(=O)c2cc(NS(=O)(=O)c3cccs3)ccc2O1` as the compound, how does the cytotoxicity call read?
**A.** active

**Q.** Which cytotoxicity call does the source give for `CC(C)NC(=O)N(C)C[C@@H]1OCCCC[C@H](C)Oc2ccc(NC(=O)Nc3ccc(C(F)(F)F)cc3)cc2C(=O)N([C@@H](C)CO)C[C@@H]1C` here?
**A.** active

**Q.** `COc1ccc(S(=O)(=O)N(C)C[C@H]2Oc3ccc(NS(=O)(=O)c4c(C)noc4C)cc3C(=O)N([C@H](C)CO)C[C@H]2C)cc1` was tested. Which cytotoxicity call did it give?
**A.** inactive

**Q.** With `C[C@@H]1CCCCO[C@@H](CN(C)S(=O)(=O)c2cccs2)[C@H](C)CN([C@H](C)CO)C(=O)c2cc(NC(=O)Nc3ccccc3)ccc2O1` as the compound, how does the cytotoxicity call read?
**A.** active

**Q.** Which cytotoxicity call does the source give for `C[C@@H]1CCCCO[C@H](CN(C)Cc2ccc(C(F)(F)F)cc2)[C@@H](C)CN([C@@H](C)CO)C(=O)c2cc(NC(=O)NC3CCCCC3)ccc2O1` here?
**A.** active

**Q.** For `O=C(NCC(F)(F)F)[C@H]1[C@H](CO)[C@H]2Cn3c(cccc3=O)[C@H]2N1C(=O)C1CCC1`, which cytotoxicity call is on record?
**A.** inactive

**Q.** With `COc1ccc(CN(C)C[C@H]2OCCCC[C@@H](C)Oc3ccc(NC(=O)NC4CCCCC4)cc3C(=O)N([C@H](C)CO)C[C@@H]2C)cc1` as the compound, how does the cytotoxicity call read?
**A.** inactive

**Q.** `COCC#Cc1cnc2c(c1)C(=O)N([C@@H](C)CO)C[C@@H](C)[C@H](CN(C)C(=O)CCN1CCCCC1)O2` was tested. Which cytotoxicity call did it give?
**A.** inactive

**Q.** With `C[C@H](CO)N1C[C@H](C)[C@H](CN(C)C(=O)c2ccccc2)OCCCC[C@H](C)Oc2ccc(NS(=O)(=O)c3cccs3)cc2C1=O` as the compound, how does the cytotoxicity call read?
**A.** inactive

**Q.** `C[C@H]1CN([C@@H](C)CO)C(=O)c2cc(NC(=O)Nc3ccc4c(c3)OCO4)ccc2O[C@H]1CN(C)S(C)(=O)=O` was tested. Which cytotoxicity call did it give?
**A.** inactive

**Q.** With `O=C(NO)c1ccc(C(=O)N/N=C/c2ccc(B(O)O)cc2)cc1` as the compound, how does the cytotoxicity call read?
**A.** inactive

**Q.** For `C[C@H]1CCCCO[C@H](CN(C)S(=O)(=O)c2cn(C)cn2)[C@@H](C)CN([C@@H](C)CO)C(=O)c2cc(NC(=O)Nc3ccc(C(F)(F)F)cc3)ccc2O1`, which cytotoxicity call is on record?
**A.** inactive

**Q.** How did the cytotoxicity call turn out when `C[C@H]1CN([C@@H](C)CO)C(=O)c2cc(NC(=O)Cn3cnnn3)ccc2O[C@@H]1CN(C)S(=O)(=O)c1ccc(Cl)cc1` was run?
**A.** inactive

**Q.** How did the cytotoxicity call turn out when `CCc1c(c/2[nH]c1/C=C/1\N=C(/C(=C/3\N=C(/C=C/4\N/C(=C2)C(=C4C)C=C)[C@@H](C)[C@@H]3CCC(=O)O)CC(=O)N[C@@H](CC(=O)O)C(=O)O)C(=C1C)C(=O)O)C` was run?
**A.** inactive

**Q.** For `C[C@@H]1CCCCO[C@@H](CN(C)Cc2ccncc2)[C@@H](C)CN([C@H](C)CO)C(=O)c2cc(NS(C)(=O)=O)ccc2O1`, which cytotoxicity call is on record?
**A.** inactive

**Q.** For `C[C@H]1CN([C@@H](C)CO)C(=O)c2cc(NC(=O)Nc3ccc(C(F)(F)F)cc3)ccc2O[C@H]1CN(C)Cc1ccc(Cl)c(Cl)c1`, which cytotoxicity call is on record?
**A.** active

**Q.** How did the cytotoxicity call turn out when `Cn1cnc(CCNC(=O)C[C@H]2CC[C@@H]3[C@H](COC[C@@H](O)CN3C(=O)Nc3ccc(Cl)cc3)O2)c1` was run?
**A.** inactive

**Q.** Which cytotoxicity call does the source give for `Cc1cccnc1[C@@H](NC(=O)C1CCN(CCOc2ccc(Cl)cc2Cl)CC1)c1ccc(Cl)cc1` here?
**A.** inactive

**Q.** `C[C@H]1CN([C@@H](C)CO)C(=O)c2cc(NC(=O)Cn3cnnn3)ccc2O[C@H]1CN(C)Cc1ccc(C(=O)O)cc1` was tested. Which cytotoxicity call did it give?
**A.** inactive

**Q.** For `C[C@@H]1CN([C@H](C)CO)C(=O)Cc2cc(NC(=O)c3ccncc3)ccc2O[C@H]1CN(C)S(=O)(=O)c1cn(C)cn1`, which cytotoxicity call is on record?
**A.** inactive

**Q.** How did the cytotoxicity call turn out when `COc1cccc(NC(=O)N[C@H]2CC[C@@H](CC(=O)N3CCOCC3)O[C@H]2CO)c1` was run?
**A.** inactive

**Q.** For `COc1ccccc1S(=O)(=O)N(C)C[C@H]1Oc2cc(C#CCC(C)C)ccc2S(=O)(=O)N([C@@H](C)CO)C[C@@H]1C`, which cytotoxicity call is on record?
**A.** inactive

**Q.** Which cytotoxicity call does the source give for `O=c1[nH]c(=O)n(C2CC(O)C(CO)O2)cc1F` (stereo not drawn) here?
**A.** active

**Q.** `COc1ccc(NC(=O)Nc2ccc3c(c2)C(=O)N([C@H](C)CO)C[C@H](C)[C@@H](CN(C)S(=O)(=O)c2ccc(C)cc2)OCCCC[C@H](C)O3)cc1` was tested. Which cytotoxicity call did it give?
**A.** inactive

**Q.** `C[C@@H]1CN([C@@H](C)CO)C(=O)c2cccc(NS(=O)(=O)c3cn(C)cn3)c2O[C@H]1CN(C)C(=O)NC1CCCCC1` was tested. Which cytotoxicity call did it give?
**A.** inactive

**Q.** Which cytotoxicity call does the source give for `Cc1ccc(S(=O)(=O)N(C)C[C@@H]2OCCCC[C@H](C)Oc3ccc(NS(=O)(=O)c4ccc(F)cc4)cc3C(=O)N([C@@H](C)CO)C[C@@H]2C)cc1` here?
**A.** active

**Q.** With `C[C@@H]1CN([C@H](C)CO)C(=O)c2cc(NC(=O)C3CCCCC3)ccc2O[C@@H](C)CCCCO[C@@H]1CN(C)Cc1ccc(C(F)(F)F)cc1` as the compound, how does the cytotoxicity call read?
**A.** inactive

**Q.** How did the cytotoxicity call turn out when `C[C@@H]1CN([C@@H](C)CO)C(=O)c2cc(NS(=O)(=O)c3ccc(Cl)cc3)ccc2O[C@@H](C)CCCCO[C@@H]1CN(C)C(=O)NC1CCCCC1` was run?
**A.** inactive

**Q.** Which cytotoxicity call does the source give for `C[C@@H]1CCCCO[C@H](CN(C)Cc2ccc3c(c2)OCO3)[C@H](C)CN([C@H](C)CO)C(=O)c2cc(NS(=O)(=O)c3ccccc3)ccc2O1` here?
**A.** inactive

**Q.** With `C[C@H]1CN([C@@H](C)CO)C(=O)c2cccc(NC(=O)c3nc4ccccc4s3)c2O[C@@H]1CN(C)Cc1ccc(-c2ccccc2)cc1` as the compound, how does the cytotoxicity call read?
**A.** inactive

**Q.** How did the cytotoxicity call turn out when `COc1c2ccoc2cc2oc(C)cc(=O)c12` was run?
**A.** inactive

**Q.** Which cytotoxicity call does the source give for `CCCC(=O)Nc1ccc2c(c1)OC[C@@H](C)N(Cc1ccc(-c3ccccn3)cc1)C[C@@H](C)[C@H](OC)CN(C)C2=O` here?
**A.** inactive

**Q.** Which cytotoxicity call does the source give for `C[C@H]1CN([C@@H](C)CO)C(=O)Cc2cc(NS(=O)(=O)c3ccc(F)cc3)ccc2O[C@@H]1CN(C)Cc1ccc(-c2ccccc2)cc1` here?
**A.** inactive

**Q.** With `Cc1ccc(S(=O)(=O)N(C)C[C@@H]2Oc3ccc(NS(C)(=O)=O)cc3CC(=O)N([C@@H](C)CO)C[C@H]2C)cc1` as the compound, how does the cytotoxicity call read?
**A.** inactive

**Q.** With `C=CC[C@H](CC(=O)N(CCO)Cc1ccccc1)C(=O)NC[C@H](OC(=O)[C@@H](CC=C)Cc1ccc(F)cc1)c1ccccc1` as the compound, how does the cytotoxicity call read?
**A.** inactive

**Q.** How did the cytotoxicity call turn out when `COc1ccc(NC(=O)Nc2ccc3c(c2)C(=O)N([C@@H](C)CO)C[C@@H](C)[C@@H](CN(C)Cc2ccc4c(c2)OCO4)OCCCC[C@@H](C)O3)cc1` was run?
**A.** inactive

**Q.** How did the cytotoxicity call turn out when `C[C@@H]1CN([C@@H](C)CO)C(=O)c2cc(NC(=O)Nc3ccc(F)cc3)ccc2O[C@@H](C)CCCCO[C@H]1CN(C)S(=O)(=O)c1cccs1` was run?
**A.** active

**Q.** Which cytotoxicity call does the source give for `O=C(NCc1cccc(F)c1)[C@@H]1[C@@H](CO)[C@@H]2Cn3c(cccc3=O)[C@H]1N2C(=O)c1cnccn1` here?
**A.** inactive

**Q.** `COc1ccc2c3c([nH]c2c1)[C@@H](CO)N(C[C@]13CCN(CC1)C(=O)Nc1ccc(cc1)F)C(=O)c1ccc(cc1)F` was tested. Which cytotoxicity call did it give?
**A.** inactive

**Q.** `CC(C)(C)S(=O)N1Cc2cc(C(=O)N[C@@H]3CCN(Cc4ccccc4)C3)nc(-c3cccc(C#CCC4CCCC4)c3)c2[C@@H]1CCO` (stereo partly drawn) was tested. Which cytotoxicity call did it give?
**A.** inactive

**Q.** How did the cytotoxicity call turn out when `O=C(C[C@@H]1C[C@@H]2c3cc(NC(=O)c4ccc5c(c4)OCO5)ccc3O[C@@H]2[C@H](CO)O1)NCCc1ccccc1` was run?
**A.** active

**Q.** How did the cytotoxicity call turn out when `C[C@@H]1CN([C@@H](C)CO)C(=O)c2cc(NC(=O)Nc3ccccc3)ccc2O[C@@H](C)CCCCO[C@@H]1CN(C)S(=O)(=O)c1ccc(Cl)cc1` was run?
**A.** inactive

**Q.** For `CN1C(=O)c2cc(NC(=O)Cc3cccs3)ccc2OC[C@@H]2O[C@@H](CC(=O)NCCCN3CCOCC3)CC[C@H]21`, which cytotoxicity call is on record?
**A.** inactive

**Q.** Which cytotoxicity call does the source give for `O=C(C=Cc1ccc(O)c(O)c1)OC1CC(O)(C(=O)O)CC(O)C1O` (stereo not drawn) here?
**A.** inactive

**Q.** Which cytotoxicity call does the source give for `C[C@@H]1CCCCO[C@H](CN(C)C(=O)Nc2ccc(C(F)(F)F)cc2)[C@H](C)CN([C@H](C)CO)C(=O)c2cc(NC(=O)Nc3ccccc3)ccc2O1` here?
**A.** inactive

**Q.** `COc1ccc(S(=O)(=O)N(C)C[C@@H]2OCCCC[C@H](C)Oc3ccc(NS(=O)(=O)c4ccc(Cl)cc4)cc3C(=O)N([C@H](C)CO)C[C@@H]2C)cc1` was tested. Which cytotoxicity call did it give?
**A.** active

**Q.** For `C[C@@H]1CN([C@@H](C)CO)C(=O)c2cc(NC(=O)Nc3ccc(C(F)(F)F)cc3)ccc2O[C@@H](C)CCCCO[C@@H]1CN(C)C(=O)CCCN(C)C`, which cytotoxicity call is on record?
**A.** inactive

**Q.** With `Cc1ccc(S(=O)(=O)N2C[C@H](O)COC[C@H]3O[C@H](CC(=O)NCCCN(C)C)CC[C@@H]32)cc1` as the compound, how does the cytotoxicity call read?
**A.** inactive

**Q.** How did the cytotoxicity call turn out when `CC(C)C(=O)Nc1cccc(Cl)c1` was run?
**A.** inactive

**Q.** With `C[C@@H]1CN([C@H](C)CO)C(=O)Cc2cc(NC(=O)Nc3cccc4ccccc34)ccc2O[C@H]1CN(C)Cc1ccc(-c2ccccc2)cc1` as the compound, how does the cytotoxicity call read?
**A.** inactive

**Q.** How did the cytotoxicity call turn out when `C[C@H](CO)N1C[C@H](C)[C@@H](CN(C)S(=O)(=O)c2ccc(Cl)cc2)OCCCC[C@H](C)Oc2ccc(NC(=O)Nc3ccc(C(F)(F)F)cc3)cc2C1=O` was run?
**A.** inactive

Reference: the antibiotic and cytotoxicity screens of Wong et al. (2023)
